Source: publication PMC8769072, “Proteome‐scale mapping of binding sites in the unstructured regions of the human proteome” (Molecular Systems Biology, 2022)

Each binder was assayed against TNKS 174-649, O95271.
TNKS 174-649, O95271, sequence (O95271 174-649): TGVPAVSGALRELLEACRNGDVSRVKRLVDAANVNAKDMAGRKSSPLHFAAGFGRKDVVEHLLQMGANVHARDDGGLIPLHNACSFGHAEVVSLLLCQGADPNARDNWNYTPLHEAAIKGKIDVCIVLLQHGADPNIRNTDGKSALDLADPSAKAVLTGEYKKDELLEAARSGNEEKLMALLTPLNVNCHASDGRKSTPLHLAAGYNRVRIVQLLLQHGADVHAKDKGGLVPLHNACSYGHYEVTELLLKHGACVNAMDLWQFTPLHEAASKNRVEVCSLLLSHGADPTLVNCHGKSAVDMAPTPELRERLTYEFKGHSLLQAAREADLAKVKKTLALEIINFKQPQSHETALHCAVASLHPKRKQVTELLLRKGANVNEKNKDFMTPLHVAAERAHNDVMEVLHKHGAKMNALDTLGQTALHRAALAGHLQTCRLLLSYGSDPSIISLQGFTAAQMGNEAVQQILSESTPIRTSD

Binder | selected by phage display
EEDADTMRLQPIGRDK [RSF1, Q96T23] | confidence 3 (active)
PQLPHLQRSPPDGQSF [SH3BP2, P78314] | confidence 2 (active)
GTREDPAGQETTAITN [LINC01547, P58512] | confidence 2 (active)
MSGLVLGQRDEPAGHR [KLC4, Q9NSK0] | confidence 2 (active)
ATGSDPLWQRLEPAGH [PLCH2, O75038] | confidence 4 (active)
ARQEPQGQEHQVDNTV [AMOTL1, Q8IY63] | confidence 3 (active)
TSVVGFSADGMRPEAI [MAP4K4, O95819] | confidence 2 (active)

What follows are binders tested against TSG101 1-145, Q99816.
TSG101 1-145, Q99816, sequence (Q99816 1-145): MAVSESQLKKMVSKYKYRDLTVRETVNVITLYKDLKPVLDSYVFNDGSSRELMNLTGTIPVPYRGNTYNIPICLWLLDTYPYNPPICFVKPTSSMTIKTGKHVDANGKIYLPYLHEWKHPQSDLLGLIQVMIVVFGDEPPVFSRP

Binder | selected by phage display
PTAPELRPSTSTDRPV | confidence 3 (active)
EHAELAPPAPSAPSWG [SHKBP1, Q8TBC3] | confidence 3 (active)
AVGASAPSAPTAHPQP [DCAF1, Q9Y4B6] | confidence 2 (active)
PSAPLPFVPPPAVPSV [PRRC1, Q96M27] | confidence 4 (active)
LPSAPGAEQTAGSLLY [E2F3, O00716] | confidence 2 (active)
VVVPSAPEVQETTRML [NEO1, Q92859] | confidence 2 (active)
EVHTAPSAPLAFGSQQ [ZNF589, Q86UQ0] | confidence 3 (active)
TAAIPSAPVLPPPPVH | confidence 4 (active)
PTPTAPLLPPQPATPL [EP300, Q09472] | confidence 2 (active)
MARPDPSAPPSLLLLL [FZD5, Q13467] | confidence 2 (active)
AEPSAPSLPAGPTGVE [TMEM131L, A2VDJ0] | confidence 3 (active)
SVAKAVQASAPADERI [STOX1, Q6ZVD7] | confidence 3 (active)
SLPHTPTTPTAPLTPV [FOXP1, Q9H334] | confidence 3 (active)
PVVPTAPELQPSTSTD | confidence 3 (active)
PSALPSVPEPSAPAAP [TRIM47, Q96LD4] | confidence 3 (active)
PSAPDMEDFGLVKLPH [POLE, Q07864] | confidence 2 (active)
EVLASAPPLPPSTAAP [WASH4P, A8MWX3] | confidence 3 (active)
SQPSAPDFVQRGFDSF [UTRN, P46939] | confidence 2 (active)
VTLPTAPNMNSEPTLQ [MFSD6, Q6ZSS7] | confidence 3 (active)
VGAKALPTAPPPPPLP [INF2, Q27J81] | confidence 3 (active)
VTVVPTAPDPVPADSV [CABIN1, Q9Y6J0] | confidence 3 (active)
AEASAPPAPELFSPPV [EME1, Q96AY2] | confidence 2 (active)
PTAPIFLQGLSDLKVM [MYLK, Q15746] | confidence 3 (active)
GSIVRPSAPPARSSVP | confidence 2 (active)
